DT40 TDP1 CPT = DT40-hTDP1 cell growth loss with CPT; Potency, µM (top dose mostly 46.2 µM), without a hit: at the highest dose activity change, negative = growth inhibition, usual class: inhibitors; chicken DT40 Tdp1-/-;hTDP1 cells + 20 nM CPT, ATP luminescence, 48 h; 12% of 420,000 active; AID 686979; note: potency is the fitted concentration of half-maximal effect; nearly all actives have a fitted effect of over 55% in size
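Chicken DT40 Tdp1-/- cells stably complemented with human TDP1 were seeded at 400 cells/well in medium containing 20 nM camptothecin, exposed to pin-transferred compounds, and grown at 37 °C for at least 48 hr. Viability was read as ATP luminescence.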
IL1B secr inh = inhibitors of inflammasome signaling (IL-1 beta secretion); THP-1 LPS/ATP IL-1B secretion, AlphaLISA, 16 h; hits give low values; activity change, % at 57.5 µM; 4.7% of 360,000 active; in the data active = activity change below about -50%; inconclusive = mostly about -30% to -49%
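Secreted IL-1B measured by AlphaLISA bead assay after 16 h compound exposure of THP-1 cells; compounds (final up to 57.5 uM) added 1 h before LPS (250 ng/mL) and ATP (1.25 mM) stimulation; lower signal means less secretion.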
HT1080NT lethal = kills 2HG-producing HT-1080-NT fibrosarcoma cells; 1.6% of 360,000 active; AID 686970; HT-1080-NT fibrosarcoma viability, CellTiter-Glo ATP luminescence, 48 h; Potency, µM (doses to about 46.1 µM), without a hit: top-dose activity, negative = less viability, hits mostly cytotoxic;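 note: NT is the 2HG producing partner of a matched IDH1 knockdown line; potency is the fitted concentration of half-maximal effect; 0% = DMSO-treated cells and -100% = media-only wells without cells; nearly all actives have a fitted effect of over 55% in size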
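Luminescent CellTiter-Glo readout after 48 hours of compound exposure at 37 degrees C defined viability of HT-1080-NT cells. Activity was normalized to DMSO wells and cell-free media wells; concentration-response curves were fitted and assigned curve classes.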
HT1080 IDH1KD tx = toxicity to HT-1080 IDH1 knockdown cells (counter line); AID 686971; Potency, µM (highest dose often 46.1 µM), without a hit: top-dose activity, negative = toxicity, actives largely listed as cytotoxic; HT-1080 IDH1 knockdown viability, ATP luminescence, 48 h; 2% of 360,000 active;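 note: potency is the fitted concentration of half-maximal effect; 0% = DMSO wells and -100% = cell-free medium wells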
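In this qHTS, HT-1080 cells depleted of IDH1 are exposed for 48 h at 37 °C to compound titrations. Toxicity is scored from CellTiter-Glo luminescence, with DMSO as full viability and medium alone as none.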
DT40 TDP1 no CPT = qHTS for Inhibitors of human tyrosyl-DNA phosphodiesterase 1 (TDP1): qHTS in cells in absence of CPT. DT40 Tdp1-/- hTDP1 cells, no CPT, ATP luminescence, 48 h. Potency, µM (highest dose often 46.2 µM), without a hit: at the highest dose activity change, negative = growth inhibition, most hits filed as inhibitors. 15% of 420,000 active. AID 686978, 2013; note: potency is the fitted concentration of half-maximal effect; nearly all actives have a fitted effect of over 55% in size
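Chicken DT40 Tdp1-/- cells stably complemented with human TDP1 were seeded at 400 cells/well with DMSO in place of 20 nM camptothecin. After compound pinning, cells grew at least 48 hr at 37 °C; viability read by CellTiter-Glo luminescence.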
An asterisk follows results filed as active; [ ] = remark or other dose. Shown are actives, neighbours in structure and some others; about 19% of the full set was active somewhere. Unless noted, calls come from the whole dose curve; as a rule, active = well fitted curve in the direction sought with a large enough effect; inconclusive = small, poorly fitted or top-dose-only effect, or another doubt; inactive = no such curve, though single readings can be large; an effect the other way counts as inactive or inconclusive. Unless noted, % is set by controls: 0 for no effect and ±100 for the full control effect.

How did O=C1CC(c2ccco2)CC(O)=C1C=Nc1cc(Cl)ccc1Cl (stereo unspecified) do in these assays?
DT40 TDP1 CPT: -18%; IL1B secr inh: 12; HT1080NT lethal: 2%; HT1080 IDH1KD tx: -5%; DT40 TDP1 no CPT: -8%

How did CCOC(=O)N1CCC(N2Cc3cccc(C(=O)Nc4ccccc4OC)c3C2=O)CC1 do in these assays?
DT40 TDP1 CPT: 23µM*; IL1B secr inh: -15; HT1080NT lethal: 1%; HT1080 IDH1KD tx: -2%; DT40 TDP1 no CPT: 16µM*

What do the screens show for `CCOC(=O)c1c(N2C(=O)C3C4C=CC(O4)C3C2=O)sc2c1CCCC2` (stereo unspecified)?
DT40 TDP1 CPT: 8.2µM*; IL1B secr inh: -13; HT1080NT lethal: -19%; HT1080 IDH1KD tx: -16%; DT40 TDP1 no CPT: 16µM*

What do the screens show for `Fc1cccc(-n2ncc(-c3nnnn3-c3ccccc3)c2C(F)(F)F)c1`?
DT40 TDP1 CPT: -6%; IL1B secr inh: 2; HT1080NT lethal: -1%; HT1080 IDH1KD tx: 1%; DT40 TDP1 no CPT: -23%

Results for O=C(O)CCC(=O)N1CCN(c2ncccc2C(F)(F)F)CC1 ?
DT40 TDP1 CPT: 3%; IL1B secr inh: 14; HT1080NT lethal: 10%; HT1080 IDH1KD tx: 15%; DT40 TDP1 no CPT: 33%

Results for CCC(C)Nc1nc(-c2ccccn2)nc2ccccc12 (stereo unspecified) ?
DT40 TDP1 CPT: 4.1µM*; IL1B secr inh: -20; HT1080NT lethal: inconclusive; HT1080 IDH1KD tx: inconclusive; DT40 TDP1 no CPT: 3.7µM*

How did Cc1c(N=C2SC(CC(=O)Nc3ccccc3)C(=O)N2CCN2CCOCC2)c(=O)n(-c2ccccc2)n1C (stereo unspecified) do in these assays?
DT40 TDP1 CPT: 7%; IL1B secr inh: -4; HT1080NT lethal: 0%; HT1080 IDH1KD tx: 1%; DT40 TDP1 no CPT: -16%

Results for C[C@H]1CN([C@@H](C)CO)C(=O)CCCn2nncc2CO[C@@H]1CN(C)Cc1ccccc1 ?
DT40 TDP1 CPT: 0%; IL1B secr inh: 22; HT1080NT lethal: 2%; HT1080 IDH1KD tx: 4%; DT40 TDP1 no CPT: -17%

Results for CC(=O)c1cc(CC(=O)N2CCc3c([nH]c4ccccc34)C2c2ccccn2)cs1 (stereo unspecified) ?
DT40 TDP1 CPT: inconclusive; IL1B secr inh: -4; HT1080NT lethal: -6%; HT1080 IDH1KD tx: -2%; DT40 TDP1 no CPT: inconclusive

Results for C=C(C)CSc1cc(C)c(C#N)c2nc3ccccc3n12 ?
DT40 TDP1 CPT: 21µM*; IL1B secr inh: -21; HT1080NT lethal: -8%; HT1080 IDH1KD tx: -5%; DT40 TDP1 no CPT: 9.2µM*

Results for OC1(c2cccs2)CN(c2ccc(Br)cc2)C2=[N+]1CCCS2 (stereo unspecified) ?
DT40 TDP1 CPT: inconclusive; IL1B secr inh: inconclusive; HT1080NT lethal: inconclusive; HT1080 IDH1KD tx: inconclusive; DT40 TDP1 no CPT: 15µM*

What do the screens show for `COC(=O)Cc1cc(=O)oc2cc(O)ccc12`?
DT40 TDP1 CPT: -1%; IL1B secr inh: -70*; HT1080NT lethal: -1%; HT1080 IDH1KD tx: 8%; DT40 TDP1 no CPT: -8%

What do the screens show for `O=c1n(Cc2ccc(Cl)cc2)nc2n1-c1ccccc1OC2`?
DT40 TDP1 CPT: 11%; DT40 TDP1 no CPT: -3%

What do the screens show for `N#CCCn1c(=O)c(-c2cccs2)nc2cnc(OCc3ccccc3)nc21`?
DT40 TDP1 CPT: 14%; DT40 TDP1 no CPT: -9%

What do the screens show for `CCN(CC)c1ccc(NC(=O)CSc2n[nH]c(-c3ccco3)n2)cc1`?
DT40 TDP1 CPT: inconclusive; IL1B secr inh: 7; HT1080NT lethal: 0%; HT1080 IDH1KD tx: 2%; DT40 TDP1 no CPT: 23µM*

How did Cc1cc(C)n2nc(SCC(=O)N(C)Cc3ccccc3)nc2n1 do in these assays?
DT40 TDP1 CPT: -23%; IL1B secr inh: 19; HT1080NT lethal: 8%; HT1080 IDH1KD tx: 13%[9.24 µM]; DT40 TDP1 no CPT: -14%

Results for CCOc1ccc2ncc(S(=O)(=O)c3ccc(C)cc3)c(N3CCC4(CC3)OCCO4)c2c1 ?
DT40 TDP1 CPT: inconclusive; IL1B secr inh: 0; HT1080NT lethal: -9%; HT1080 IDH1KD tx: -5%; DT40 TDP1 no CPT: 23µM*

What do the screens show for `O=C(Nc1ccc2c(c1)OCO2)N1CCN(c2cccc(C(F)(F)F)c2)CC1`?
DT40 TDP1 CPT: 9.2µM*; IL1B secr inh: -25; HT1080NT lethal: -4%; HT1080 IDH1KD tx: -1%; DT40 TDP1 no CPT: 21µM*

Results for COc1cc(NC(=O)N2CCNC2=O)cc(C(=O)Nc2cccc(C(F)(F)F)c2)c1 ?
DT40 TDP1 CPT: 3.7µM*; IL1B secr inh: 38; HT1080NT lethal: 4.6µM*; HT1080 IDH1KD tx: 5.8µM*; DT40 TDP1 no CPT: 4.1µM*

What do the screens show for `CN(C)c1ncc2nc(CCc3ccccc3)c(=O)n(Cc3cccs3)c2n1`?
DT40 TDP1 CPT: inconclusive; DT40 TDP1 no CPT: 16µM*

Results for C/C(=N\NC(=O)c1c(Cl)c(C)nn1C)c1cccc(NC(=O)c2cccc(F)c2)c1 ?
DT40 TDP1 CPT: inconclusive; IL1B secr inh: inactive; HT1080NT lethal: -3%; HT1080 IDH1KD tx: -1%; DT40 TDP1 no CPT: 23µM*

What do the screens show for `COCCCNc1nc2c(c(=O)[nH]c(=O)n2C)n1CC(O)COc1ccccc1C` (stereo unspecified)?
DT40 TDP1 CPT: -18%; IL1B secr inh: 9; HT1080NT lethal: -5%; HT1080 IDH1KD tx: -3%; DT40 TDP1 no CPT: -26%

Results for COc1ccc(CCC(=O)N2c3ccccc3N=C(c3ccc(C(F)(F)F)cc3)C2C(=O)NC(C)(C)C)cc1 (stereo unspecified) ?
DT40 TDP1 CPT: inconclusive; IL1B secr inh: -10; HT1080NT lethal: -21%; HT1080 IDH1KD tx: -24%; DT40 TDP1 no CPT: inconclusive

Results for O=C(/C=C/c1ccccc1)NC(=S)NNC(=O)c1ccco1 ?
DT40 TDP1 CPT: inconclusive; IL1B secr inh: 63; HT1080NT lethal: -15%; HT1080 IDH1KD tx: -8%; DT40 TDP1 no CPT: 21µM*

Results for Cc1nc(N/C(N)=N/S(=O)(=O)c2ccccc2)nc2ccccc12 ?
DT40 TDP1 CPT: -20%; IL1B secr inh: 24; HT1080NT lethal: 0%; HT1080 IDH1KD tx: -22%; DT40 TDP1 no CPT: -28%

How did O=C1N=c2ccccc2=C1c1sc(=S)n(CC2CCCO2)c1O (stereo unspecified) do in these assays?
DT40 TDP1 CPT: -7%; IL1B secr inh: 31; HT1080NT lethal: 5%; HT1080 IDH1KD tx: 10%; DT40 TDP1 no CPT: -12%

Results for NC(=O)c1cc(S(=O)(=O)Nc2ccccc2)cs1 ?
DT40 TDP1 CPT: 1%; IL1B secr inh: -5; HT1080NT lethal: 16%; HT1080 IDH1KD tx: 9%; DT40 TDP1 no CPT: -15%

What do the screens show for `Cc1cc(C)c(NC(=O)c2cc(S(=O)(=O)N3CCN(c4ccccc4F)CC3)ccc2F)c(C)c1`?
DT40 TDP1 CPT: inconclusive; DT40 TDP1 no CPT: 4.1µM*

How did C#Cc1cccc(C(=O)NCc2nc(-c3cccc(NC(=O)c4ccccn4)c3)oc2C)c1 do in these assays?
DT40 TDP1 CPT: inconclusive; DT40 TDP1 no CPT: 23µM*
